# ANO1 block: mouse TMEM16A channel inhibition, primary screen; Q8BHY3; HEK293 TMEM16A/YFP iodide influx fluorescence, ionomycin; normalized B-score (activity score, 25-100; higher = stronger inhibition) at 10 µM; 310,000 tested, 1.2% active;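 active = ratio plate-corrected score three or more library SD toward inhibition, starting fluorescence score within five deviations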;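 note: score derived from kinetic fluorescence span divided by baseline fluorescence per well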
# Target sequence (Q8BHY3 whole entry, looked up): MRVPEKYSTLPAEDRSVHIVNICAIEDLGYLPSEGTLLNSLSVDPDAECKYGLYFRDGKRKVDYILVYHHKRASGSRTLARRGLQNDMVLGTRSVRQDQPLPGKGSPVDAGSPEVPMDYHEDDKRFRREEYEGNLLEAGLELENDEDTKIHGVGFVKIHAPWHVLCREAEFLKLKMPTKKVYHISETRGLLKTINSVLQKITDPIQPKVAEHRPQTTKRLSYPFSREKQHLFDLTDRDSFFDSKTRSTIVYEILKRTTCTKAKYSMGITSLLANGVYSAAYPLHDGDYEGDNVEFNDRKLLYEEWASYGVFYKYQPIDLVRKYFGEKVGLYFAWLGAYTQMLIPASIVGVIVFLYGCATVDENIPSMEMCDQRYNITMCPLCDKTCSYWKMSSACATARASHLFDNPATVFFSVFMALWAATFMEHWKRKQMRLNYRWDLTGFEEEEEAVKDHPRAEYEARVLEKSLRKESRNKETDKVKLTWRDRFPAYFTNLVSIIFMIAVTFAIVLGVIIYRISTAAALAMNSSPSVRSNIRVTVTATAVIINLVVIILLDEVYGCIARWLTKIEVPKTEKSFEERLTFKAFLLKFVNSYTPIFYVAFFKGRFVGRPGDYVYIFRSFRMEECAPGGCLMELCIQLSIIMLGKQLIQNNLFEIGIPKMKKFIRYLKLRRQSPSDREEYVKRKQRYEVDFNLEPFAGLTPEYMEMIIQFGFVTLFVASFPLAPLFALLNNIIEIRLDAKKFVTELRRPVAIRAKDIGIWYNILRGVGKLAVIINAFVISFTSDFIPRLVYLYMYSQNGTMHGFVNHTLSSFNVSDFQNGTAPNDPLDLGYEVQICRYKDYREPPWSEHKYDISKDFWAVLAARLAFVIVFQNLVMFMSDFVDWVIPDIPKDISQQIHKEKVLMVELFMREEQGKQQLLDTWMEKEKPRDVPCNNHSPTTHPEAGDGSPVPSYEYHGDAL
# aSyn 5UTR inh: MLPCN primary screen, SNCA 5' untranslated region; inhibition, % (tested at 7.5 µM); 300,000 tested, 0.82% active; AID 1813; alpha-synuclein 5'UTR reporter, inhibitor activity; in the data active = inhibition above about 60%;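 note: H4 neuroglioblastoma cells stably carrying SNCA 5'UTR luciferase fusion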
# TMEM16A act: activators or potentiators of mouse TMEM16A chloride channel. Q8BHY3. HEK293 TMEM16A/YFP-H148Q/I152L, iodide quench fluorescence; active compounds read low. B-score at 10 µM. 340,000 tested, 0.3% active. AID 623877;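 active = fluorescence-ratio B-score plate-corrected deviation score at least 3 library SD below zero, with starting fluorescence score within 5 deviations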;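 note: channel opened by trigger with iodide after compound preincubation; score built on the fluorescence ratio of max minus min over baseline; more negative score means more quench and so TMEM16A activation or potentiation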
# 697 NFkB inh: inhibitors of the PMA/ionomycin-induced NF-kB reporter in 697 B cells; inhibition, % at 4 µM; 697 B-cell NF-kB luciferase reporter, 16 h; 330,000 tested, 0.33% active; in the data active = inhibition above about 35%
# KLF5 inh: kruppel-like factor 5 inhibition; DLD-1 KLF5 promoter-luciferase reporter, luminescence; inhibition, % at 5 µM; 290,000 tested, 0.23% active;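 active = inhibition above a per-plate limit of that plate's mean compound inhibition plus 3 SD, cut at about 60% in these data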;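 note: higher means less KLF5 promoter-driven luciferase light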
# Jurkat NFkB inh: lowers PMA/ionomycin-induced NF-kB signal in Jurkat cells. AID 435003. inhibition, % at 4 µM. PMA/ionomycin-induced NF-kB luciferase reporter, luminescence. 330,000 tested, 0.53% active; in the data active = inhibition above about 50%
# A number is an active result; – = inactive; · = no result shown. Most compounds without a hit are left out; they make up all but 2.5% or so of the library.
SMILES,ANO1 block,aSyn 5UTR inh,TMEM16A act,697 NFkB inh,KLF5 inh,Jurkat NFkB inh
O=C(Nc1ccc2c(c1)OCCO2)c1ccccn1,–,88.0,–,–,–,–
CC(C)=CCc1c(O)cc2c(=O)c3ccc(O)cc3oc2c1O,–,–,-7,–,·,–
Clc1cccc(-c2nc(-c3ccccn3)no2)c1,–,93.3,–,–,–,–
Cc1noc(C)c1NC(=O)Nc1ccc2c(c1)C(=O)N([C@H](C)CO)C[C@H](C)[C@@H](CN(C)C(=O)Nc1c(C)noc1C)O2,·,·,–,–,·,–
CCSc1nc(-c2ccc(OC)cc2)cc(-c2ccccc2)c1C#N,–,–,–,–,–,–
CN(CC1CCCO1)S(=O)(=O)c1ccc(C(=O)Nc2nc(-c3ccccn3)cs2)cc1 (stereo unspecified),25,·,–,–,–,–
CN(C)c1ccc(N=Nc2ccc(C(=O)O)cc2)cc1,–,64.0,–,–,–,–
COc1cc(SC)ccc1C(=O)Nc1ccc(Cl)cn1,–,100,–,–,–,–
O=C(Nc1nc(-c2cc(Cl)sc2Cl)cs1)c1cccs1,–,–,–,–,–,–
O=C1CCN(c2ncccc2[N+](=O)[O-])CC1,–,–,-4.88,–,–,–
CCCCn1c(NC(=O)c2ccccc2Cl)c(C#N)c2nc3ccccc3nc21,100,–,–,–,–,–
CCN(CC)CCOC(=O)c1ccc(NC(=O)c2ccc(Cl)c(S(=O)(=O)N3CCCCCC3)c2)cc1,25,–,–,–,–,–
CCC(=O)c1ccc(OCC(O)CN(CCc2ccccc2)Cc2ccccc2)cc1 (stereo unspecified),100,–,–,–,–,–
CN1CCN(C(=S)NC(=O)/C=C/c2cccc3ccccc23)CC1,–,–,–,–,–,–
COc1ccc(C)cc1S(=O)(=O)N1c2ccc(C)cc2C2CN(C)CCC21 (stereo unspecified),·,·,–,–,·,–
NS(=O)(=O)c1cccc(NC(=O)CSc2nc3ccccc3c(=O)n2CC2CCCO2)c1 (stereo unspecified),·,·,–,–,·,–
CCN(CC)S(=O)(=O)c1cccc(C(=O)Nc2ccc(S(=O)(=O)NC3=NCCCCC3)cc2)c1,–,–,–,–,·,–
COc1ccc(COc2cc(-c3cccc(OC)c3)nc3ccc(NC(C)=O)cc23)cc1,–,–,–,–,–,–
COc1ccc2oc(C(=O)OC/C(O)=C(\C#N)c3nc4ccccc4[nH]3)c(C)c2c1,–,–,–,–,–,–
O=C(Nc1ccccc1)c1ccc(CN2CCc3ccccc3C2)cc1,–,–,–,–,–,–
CCN(CC)CCNC(=O)c1ccc(NC(=O)CC(NC(=O)c2ccccc2Cl)c2ccccc2)cc1 (stereo unspecified),–,–,–,–,–,–
O=C(N/N=C(\Cc1ncc[nH]1)c1ccccc1)c1ccncc1,–,–,–,–,–,–
Cc1ccc(C)c(OCCC(=O)OCC(=O)NCCc2ccc(S(N)(=O)=O)cc2)c1,–,–,-4.8,–,·,–
Cc1ccc(N2CC(C(=O)Nc3c4c(nn3C(C)(C)C)CS(=O)(=O)C4)CC2=O)cc1 (stereo unspecified),–,–,–,–,–,–
O=C(On1c(-c2ccccc2)nc2ccccc2c1=O)c1ccco1,100,–,–,–,–,–
SMILES,ANO1 block,aSyn 5UTR inh,TMEM16A act,697 NFkB inh,KLF5 inh,Jurkat NFkB inh
O=[N+]([O-])c1c(Nc2ccc(O)cc2)cc(Cl)c2nonc12,100,–,-8.29,–,–,–
CCOc1ccc(-n2nc3ccc(N)cc3n2)cc1,–,73.2,–,–,–,–
O=C(/C(N=Nc1cccc([N+](=O)[O-])c1)=C(/O)c1ccc(Br)cc1)C(F)(F)F,100,–,·,–,–,–
CCOC(=O)c1ccc(NC(=O)c2cccc(S(=O)(=O)N3CCOCC3)c2)cc1,100,–,–,–,–,–
Nc1ccc(C#Cc2ccccc2)cc1,–,–,–,–,–,–
Cc1cccc(CCN2C(Nc3ccccc3)=NC[C@@H]2CC(C)C)c1,–,·,-6.14,–,·,–
COc1cc(C)ccc1OCCOCCOc1c(C)cc(C)cc1Br,100,–,–,–,–,–
CCNC(=S)N=Nc1c(O)[nH]c2ccc(C(C)C)cc12,–,63,–,–,–,–
CCOC(=O)C(Sc1n[nH]c(N)n1)c1ccccc1 (stereo unspecified),25,–,–,–,–,–
OC(COc1ccc(CNCCc2ccc(C(F)(F)F)cc2)cc1)CN1CCCCC1 (stereo unspecified),–,82,–,–,–,–

# Assay outcomes from PubChem BioAssay.
